Hit rate of the full screen: of about 5,500 compounds, about 2,000 (36%) were called active. About 18% were inconclusive and are not listed. Rule as the data show it: active = normalized growth mostly below about 0.91 (no sharp cut-off); inconclusive = no clear call, values can overlap the other calls; inactive = mostly above about 0.92. Some of the results follow.
Experiment: chemical genetic growth profiling, strain panel (AID 1159580);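 also: tested at 20 µM; growth read once vehicle control cultures reached saturation at 30 °C; 1 = growth at the plate median or of vehicle wells; lower values mean less growth of the strain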
Conditions: S. cerevisiae deletion strains, growth OD

Measured: normalized growth

O=C(O)c1cn(-c2ccc(F)cc2)c2cc(N3CCNCC3)c(F)cc2c1=O
inactive: locus YAL021C, strain ccr4, stronger effect = lower value 0.949 | locus YAL026C, strain drs2, stronger effect = lower value 0.975 | locus YAL030W, strain snc1, stronger effect = lower value 0.964 | locus YBL061C, strain skt5, stronger effect = lower value 0.981 | locus YBR009C, strain hhf1, stronger effect = lower value 0.979 | locus YBR023C, strain chs3, stronger effect = lower value 0.966 | locus YBR171W, strain sec66, stronger effect = lower value 0.958 | locus YBR231C, strain swc5, stronger effect = lower value 0.967 | locus YBR279W, strain paf1, stronger effect = lower value 0.959 | locus YCL011C, strain gbp2, stronger effect = lower value 0.975 | locus YCL016C, strain dcc1, stronger effect = lower value 0.983 | locus YCL061C, strain MRC1, stronger effect = lower value 0.969 | locus YCL069W, strain vba3, stronger effect = lower value 0.983 | locus YCR088W, strain abp1, stronger effect = lower value 0.982 | locus YDL005C, strain med2, stronger effect = lower value 0.985 | locus YDL040C, strain nat1, stronger effect = lower value 0.979 | locus YDR001C, strain nth1, stronger effect = lower value 0.952 | locus YDR069C, strain doa4, stronger effect = lower value 0.94 | locus YDR137W, strain rgp1, stronger effect = lower value 0.921 | locus YDR159W, strain sac3, stronger effect = lower value 0.96 | locus YDR195W, strain ref2 0.921 | locus YDR297W, strain sur2, stronger effect = lower value 0.981 | locus YDR334W, strain swr1, stronger effect = lower value 0.938 | locus YDR335W, strain msn5, stronger effect = lower value 0.949 | locus YDR392W, strain spt3, stronger effect = lower value 1.02 | locus YEL003W, strain gim4, stronger effect = lower value 0.96 | locus YEL037C, strain rad23, stronger effect = lower value 0.959 | locus YEL061C, strain CIN8 (second series), stronger effect = lower value 0.97 | locus YER015W, strain faa2, stronger effect = lower value 0.983 | locus YER016W, strain bim1, stronger effect = lower value 0.967 | locus YER111C, strain swi4, stronger effect = lower value 0.967 | locus YER155C, strain BEM2 (second series), stronger effect = lower value 0.919 | locus YFR010W, strain ubp6, stronger effect = lower value 0.949 | locus YGL167C, strain pmr1, stronger effect = lower value 0.941 | locus YGL173C, strain kem1, stronger effect = lower value 0.984 | locus YGL227W, strain vid30, stronger effect = lower value 0.954 | locus YGL240W, strain doc1, stronger effect = lower value 0.944 | locus YGL253W, strain hxk2, stronger effect = lower value 0.993 | locus YHR013C, strain ard1, stronger effect = lower value 0.982 | locus YHR027C, strain rpn1, stronger effect = lower value 0.976 | locus YHR030C, strain SLT2, stronger effect = lower value 1.04 | locus YHR079C, strain IRE1, stronger effect = lower value 1.03 | locus YHR142W, strain chs7, stronger effect = lower value 1.01 | locus YJL092W, strain hpr5, stronger effect = lower value 0.974 | locus YJL095W, strain BCK1 (second series), stronger effect = lower value 0.977 | locus YJL095W, strain BCK1, stronger effect = lower value 0.976 | locus YJL115W, strain asf1, stronger effect = lower value 0.963 | locus YJL129C, strain trk1, stronger effect = lower value 0.992 | locus YJL154C, strain vps35, stronger effect = lower value 0.97 | locus YJL164C, strain tpk1, stronger effect = lower value 0.993 | locus YJL166W, strain qcr8, stronger effect = lower value 0.947 | locus YJL187C, strain SWE1, stronger effect = lower value 0.979 | locus YJR066W, strain TOR1, stronger effect = lower value 0.985 | locus YKL160W, strain elf1, stronger effect = lower value 0.989 | locus YKR026C, strain gcn3, stronger effect = lower value 0.962 | locus YKR091W, strain srl3, stronger effect = lower value 0.979 | locus YLL001W, strain dnm1, stronger effect = lower value 0.977 | locus YLL026W, stronger effect = lower value 0.967 | locus YLL041C, strain sdh2, stronger effect = lower value 0.977 | locus YLR027C, strain aat2, stronger effect = lower value 0.982 | locus YLR113W, strain HOG1, stronger effect = lower value 0.975 | locus YLR221C, strain rsa3, stronger effect = lower value 0.992 | locus YLR258W, strain gsy2, stronger effect = lower value 0.979 | locus YLR262C, strain YPT6 (second series), stronger effect = lower value 0.951 | locus YLR320W, strain mms22, stronger effect = lower value 0.981 | locus YLR342W, strain FKS1, stronger effect = lower value 0.96 | locus YLR357W, strain rsc2, stronger effect = lower value 0.958 | locus YLR370C, strain arc18, stronger effect = lower value 0.948 | locus YLR384C, strain iki3, stronger effect = lower value 0.971 | locus YML120C, strain ndi1, stronger effect = lower value 0.972 | locus YMR058W, strain fet3, stronger effect = lower value 0.968 | locus YMR125W, strain sto1, stronger effect = lower value 0.967 | locus YMR129W, stronger effect = lower value 0.997 | locus YMR205C, strain PFK2, stronger effect = lower value 0.995 | locus YMR231W, strain pep5, stronger effect = lower value 0.973 | locus YNL071W, strain lat1, stronger effect = lower value 0.991 | locus YNL183C, strain NPR1, stronger effect = lower value 0.982 | locus YNL209W, strain ssb2, stronger effect = lower value 0.972 | locus YNL248C, strain rpa49, stronger effect = lower value 1.02 | locus YNL322C, strain KRE1 (second series), stronger effect = lower value 0.966 | locus YNR049C, strain mso1, stronger effect = lower value 0.979 | locus YOR001W, strain rrp6, stronger effect = lower value 0.952 | locus YOR070C, strain gyp1, stronger effect = lower value 0.984 | locus YOR080W, strain dia2, stronger effect = lower value 0.945 | locus YOR083W, strain WHI5, stronger effect = lower value 0.987 | locus YOR106W, strain vam3, stronger effect = lower value 0.962 | locus YOR231W, strain MKK1, stronger effect = lower value 1.01 | locus YOR265W, strain rbl2, stronger effect = lower value 0.974 | locus YOR270C, strain vph1, stronger effect = lower value 0.947 | locus YOR290C, strain snf2, stronger effect = lower value 0.965 | locus YPL051W, strain arl3, stronger effect = lower value 0.955 | locus YPL078C, strain atp4, stronger effect = lower value 0.972 | locus YPL106C, strain sse1, stronger effect = lower value 0.895 | locus YPL240C, strain hsp82, stronger effect = lower value 0.996 | locus YPL256C, strain CLN2, stronger effect = lower value 1.06
